Assay results: PubChem BioAssay AID1259343 (VanderVen Lab, College of Veterinary Medicine, Cornell …, 2017)
About 2,900 (47%) of roughly 6,200 compounds were called active. Rule as the data show it: active = inhibition above about 50%; inactive = the rest. The set was probably picked from earlier hits. The list shows a part of the results.

Experiment: Mycobacterium tuberculosis growth inhibition, primary screen (AID 1259343)
Conditions: inhibition: at 10 µM, hits give high values; outcome: 10 uM

Compound	inhibition
CCOc1cc(C)ccc1NC(=O)CN1Cc2ccccc2C1	14.2% (inactive)
COc1ccc(F)cc1C(=O)C1CCCN(C(=O)Nc2ccc(SC)cc2)C1 (stereo not drawn)	2.1% (inactive)
CN(Cc1ccc(F)cc1)c1ccc(-c2nc(C3CC3)no2)cn1	27.2% (inactive)
CN(Cc1ccc(Cl)cc1)c1nccc(-c2cc(C(=O)O)ccn2)n1	17.6% (inactive)
Cc1ccc(-n2c(-c3ccc(Cl)cc3)cc(C(=O)N3CCN(c4cccc(Cl)c4)CC3)c2C)cc1	33.6% (inactive)
CC(C)S(=O)(=O)c1ccc(C(=O)Nc2onc3c2CCC3)cc1	84.8% (active)
Cc1noc(-c2ccc(C(=O)NCCC(C)C)cc2)n1	-1.14% (inactive)
CCc1ccc(Nc2nnc(SCC(=O)NC3CCCC3)s2)cc1	100% (active)
N=C1C2=C3Sc4ccccc4N3CCCC2=NN1c1ccc(Cl)cc1	13.7% (inactive)
CC(=O)Nc1cccc(N=C2NN=C(C34CC5CC(CC(C5)C3)C4)CS2)c1	35.4% (inactive)
c1ccc(-c2cc(-c3ccccc3)on2)cc1	46.9% (inactive)
CN(C)c1cccc(Nc2nccc3c2cc(-c2ccccc2)n3C)c1	74.6% (active)
Ic1ccc(Nc2nc3nonc3nc2NCc2ccco2)cc1	101% (active)
CCOC(=O)c1nn(-c2ccc(C(C)C)cc2)c(=O)c2c(N)scc12	101% (active)
O=C(CCc1ccc(O)cc1)c1c(O)cc(O)cc1O	93.3% (active)
Cc1cc(C)cc(-c2nnc(SCc3cc(C)on3)o2)c1	34.2% (inactive)
Cc1ccc(NC(=O)Cc2ccc(OC(F)F)cc2)cc1F	48.2% (inactive)
Cc1ccc(S(=O)(=O)N2CCC(NC(=O)C(C)Oc3ccc(Cl)cc3Cl)CC2)cc1 (stereo not drawn)	10.4% (inactive)
CC(C)Oc1cccc(C(=O)C2CCCN(C(=O)/C=C/c3cccs3)C2)c1 (stereo not drawn)	-2.95% (inactive)
CC(=O)c1ccc(OCc2cc(C(=O)N(C)Cc3ccon3)no2)cc1	80.4% (active)
O=S(=O)(Nc1ccc(F)cc1F)c1ccccc1Cl	82.3% (active)
COc1cccc(Oc2ccc(C(F)(F)F)cc2NC(C)=O)c1	82.6% (active)
Fc1ccc(Oc2cc(Cl)ncn2)cc1	73.1% (active)
CCc1nc2cc(NC(=O)CC3CCCCC3)ccc2o1	89.5% (active)
CCC(=O)c1cccc(-c2ccc(NC(C)=O)cc2)c1	78.7% (active)
CC1CCC(NC(=O)COc2ccccc2Br)CC1 (stereo not drawn)	42.5% (inactive)

Compound	inhibition
CCc1c(C)sc2[nH]c(=S)n(C)c(=O)c12	24.5% (inactive)
CN(C)CCNc1c2c(c(C#N)c3nc4ccccc4n13)CCCC2	20% (inactive)
N#CC(O[C@@H]1O[C@H](CO[C@@H]2O[C@H](CO)[C@@H](O)[C@H](O)[C@H]2O)[C@@H](O)[C@H](O)[C@H]1O)c1ccccc1 (stereo partly drawn)	-0.91% (inactive)
CCc1ccc(Nc2nnc(SCC(N)=O)s2)cc1	36.7% (inactive)
CC(Cc1ccco1)NC(=O)c1cc2c(s1)CCC2 (stereo not drawn)	93.1% (active)
O=C(Nc1ccc(Cl)c(Cl)c1)Nc1ccc(I)cc1F	-10.8% (inactive)
CC(=NNC(N)=S)C12CC3CC(CC(C3)C1)C2	14.6% (inactive)
FC(F)(F)c1ccc(C2C=C(c3cccs3)Nc3nnnn32)cc1 (stereo not drawn)	87.3% (active)
Nc1cc(Cl)ccc1Oc1ccc(Cl)cc1	-29.7% (inactive)
COc1cc(CNc2ccc3nc(C)sc3c2)ccc1OC(F)F	78.4% (active)
Cc1ccc(-c2nnc(SCC(=O)N3CCC(C)CC3)o2)cc1	-35.9% (inactive)
O=S(=O)(Nc1cccc(Br)c1)c1ccc(Br)s1	97.3% (active)
Fc1ccc(NN=Cc2ccc3c(c2)OCO3)c(F)c1	81.8% (active)
O=C(CCc1ccccc1)N1CCC(c2nc(-c3ccc(C(F)(F)F)cc3)no2)CC1	83.2% (active)
Cc1csc2nc(CNc3cccc(C#Cc4cccs4)c3)cc(=O)n12	60.6% (active)
Cc1ccc(C(=O)N2CCCN(C(=O)OC(C)(C)C)CC2)cc1S(C)(=O)=O	74.7% (active)
CCOc1ccccc1CNC(=O)c1ccc(-c2cc(-c3ccc(Cl)cc3Cl)[nH]n2)cc1	31.1% (inactive)
COc1ccccc1OCC(=O)N1CCC(Oc2nc3c(C)cccc3s2)CC1	20.8% (inactive)
CN(C)c1ccc(Nc2nc3ccccc3n3nnnc23)cc1	11.8% (inactive)
Cc1sc(NC2CCCC2)nc1-c1ccc(F)c(F)c1	34.8% (inactive)
Fc1ccc(-c2nnc(-c3ccc4c(c3)OCO4)o2)cc1	70.5% (active)
COc1ccc(C(N)c2csc(Nc3ccc(C(F)(F)F)cn3)n2)cc1 (stereo not drawn)	86.2% (active)
CN(Cc1ccc(O)cc1)C(=O)C1=NOC(c2ccccc2)C1 (stereo not drawn)	66.5% (active)
O=c1[nH]c2sc3c(c2c2ncnn12)CCCC3	-17.8% (inactive)
CCN1CCc2nc3ccccc3c(C(=O)NCc3ccc(OC)cc3)c2C1	-11% (inactive)
COc1ccc(NC2CC(O)C(CO)O2)cc1 (stereo not drawn)	inactive

Compound	inhibition
COc1ccc(CC2CN(Cc3ccc(OC)c(F)c3)CCO2)cc1 (stereo not drawn)	30.9% (inactive)
O=C(c1cc(COc2ccc3c(c2)CCCC3)on1)N1CCCCO1	92.2% (active)
Fc1ccc(Cn2nnc3c(=S)nc[nH]c32)cc1	101% (active)
Cc1ccc(C=NNC(=S)NCCCN2CCOCC2)s1	102% (active)
O=C(Nc1ncc(-c2ccccc2)s1)C1CSCCS1 (stereo not drawn)	95.8% (active)
CC(=O)/C(=N/Nc1ccc(C)cc1)N1CCOCC1	94.7% (active)
Cc1cccc(C)c1OCc1cc(C(=O)N2CCCC(c3ccccc3)C2)no1 (stereo not drawn)	47.2% (inactive)
COc1cc(NC(=O)c2ccc(Cl)s2)cc(OC)c1	3.54% (inactive)
COc1ccc(C(=O)NCC2CCCCC2)cc1F	70.9% (active)
O=C(O)c1cn(Cc2cccc(F)c2)nc1OCc1cccc(F)c1	29.7% (inactive)
CN(C)C(=O)On1nnc2ccccc21	26.9% (inactive)
CCCC(C)Nc1ncnc2sc3c(c12)CCC(C)C3 (stereo not drawn)	84.8% (active)
CCc1c(C)nc(-n2nc(C)cc2NC(=O)c2ccc(C(F)(F)F)cc2)[nH]c1=O	101% (active)
Oc1ccc2[nH]c(-c3ccccc3)nc2c1CN1CCCCC1	13.3% (inactive)
CCCc1ccc(NC(=O)c2cnc(C)cn2)cc1	100% (active)
CNC(C)c1ccc(Sc2ccc(C(C)C)cc2)c(F)c1 (stereo not drawn)	67% (active)
Cc1nc(CNc2ccc3c(c2)CCN3C(=O)OC(C)(C)C)cs1	29.2% (inactive)
CC(C)c1ccc(C(C)NC(=O)c2cccn2C)cc1 (stereo not drawn)	79% (active)
CCCc1nn(-c2cccc(Cl)c2)c([O-])c1C1=C([n+]2cccc(CC)c2)C(=O)N(CC(C)C)C1=O	41.4% (inactive)
CC1C/C(=C\c2cccnc2)C(=O)/C(=C/c2cccnc2)C1 (stereo not drawn)	63% (active)
Cn1c(=O)c2c(S(C)=O)snc2n(C)c1=O (stereo not drawn)	100% (active)
C=CCN(Cc1ccccc1)C(=O)c1cnn2c1[nH]c(=O)c1ccccc12	79.8% (active)
CONC(=O)c1oc2c(ccc3ccccc32)c1C	21.5% (inactive)
Cc1c(NC(=S)NCc2ccccn2)c(=O)n(-c2ccccc2)n1C	92.7% (active)
COc1cccc(C(C)N(C)Cc2nc(-c3cccc(Cl)c3)oc2C)c1 (stereo not drawn)	-0.61% (inactive)
COc1ccc(C2C=C(c3ccccc3)Nc3nnnn32)cc1 (stereo not drawn)	78.5% (active)

Compound	inhibition
CCCc1cc(=O)[nH]c(-n2nc(C)cc2NC(=O)c2ccccc2)n1	101% (active)
Cc1ccc(OCC(=O)NC2CCCC(C)C2C)cc1 (stereo not drawn)	60% (active)
Nc1c([N+](=O)[O-])ccc2c1=[N+]([O-])C1(CCCCC1)[N+]=2[O-]	101% (active)
O=C(O)CC1SC(=NN=C2c3ccccc3-c3ccccc32)NC1=O (stereo not drawn)	24.2% (inactive)
CN=c1scc(-c2ccco2)n1N=Cc1c(O)ccc2ccccc12	54.4% (active)
CCOc1ccc(C(=O)Nc2cc(C)nn2-c2nc(C)c(CC)c(=O)[nH]2)cc1OCC	-21.9% (inactive)
NS(=O)(=O)c1ccc2c(c1)CCN2Cc1cc(F)cc2c1OCOC2	3.61% (inactive)
Cc1ccc(C2=CCN(Cc3nc4ccsc4c(=O)[nH]3)CC2)cc1	94.7% (active)
CCc1ccc(N2C(=O)/C(=C/c3cc(C)n(-c4ccc(C(=O)O)cc4)c3C)C(=O)NC2=S)cc1	34.2% (inactive)
Cc1ccc(F)cc1NC(=O)CN(C)Cc1ccccc1F	86.7% (active)
COc1cccc(OCc2nc(-c3ccc(Br)o3)no2)c1	93.8% (active)
Cc1ccccc1-c1noc(-c2cccc(NC(=O)CCN3CCCO3)c2)n1	19.4% (inactive)
COc1ccc(NC(=O)CNS(=O)(=O)c2cnn(C)c2)cc1Cl	85.8% (active)
O=S(=O)(Nc1nc2ccccc2s1)c1cccs1	-38.3% (inactive)
COc1ccc(C=C2CC3C4CC=C5CC(O)CCC5(C)C4CCC3(C)C2O)cc1 (stereo not drawn)	-0.03% (inactive)
COc1cc2c(cc1/C=C/C(=O)N1CCc3ccccc31)OC(C)C2 (stereo not drawn)	59.3% (active)
CCCCc1ccc(C(=O)O)nc1	40.9% (inactive)
CCc1cc(=O)[nH]c(-n2nc(C)cc2NC(=O)c2cccc3ccccc23)n1	13.9% (inactive)
CC(C)c1ccc(C2NC(=O)C(O)=C2C(=O)c2cccs2)cc1 (stereo not drawn)	29% (inactive)
CC(C)Oc1ccc(NC(=O)Cc2cccs2)cc1Cl	38% (inactive)
O=C(NCc1ccncc1)c1ccc(-c2ccc(C3CCCCC3)cc2)s1	8.46% (inactive)
O=[N+]([O-])c1ccc(NN=CC2CCCCC2)cc1	97.8% (active)
Cc1ccccc1Cn1nc(-c2ccc3c(c2)OCO3)ccc1=O	91.3% (active)
Cc1nc2ccc(I)cn2c1C=NNc1ccc2ccccc2c1	60.2% (active)
Cc1ccc(Oc2ccc(NC(C)C(=O)NC(C)C)cc2)cc1 (stereo not drawn)	30.7% (inactive)
